High-throughput results: PubChem BioAssay, National Center for Advancing Translational Sciences (NCATS)
SMN2 splice enh: SMN2 splice variant enhancement | HEK293 SMN2-luciferase splicing reporter, luminescence, 30-36 h | Potency, µM (doses to about 46.1 µM), for inactives: at the top dose activity change, positive = activation, hits mostly activators | 210,000 tested, 2.8% active | AID 1458; note: % of control where 0% means no effect; nearly all actives have a fitted effect of over 55% in size
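HEK293 cells carry an SMN2 minigene-luciferase reporter in which exon 7 inclusion puts luciferase in frame. Cells were seeded at 2000 cells/well, attached for 10-12 hours, then exposed to compounds for 30-36 hours at 37C before ONE-Glo luminescence.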
FLuc modulator: inhibits or activates purified firefly luciferase, miR-21 counter-screen. P08659. purified FLuc, Km substrates, luminescence inhibition. 360,000 tested, 6.9% active. Potency, µM (top dose mostly 57.5 µM), inactives show at the highest dose activity change, negative = inhibition, hits mostly inhibitors. AID 588342;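 note: plate controls were vehicle for no effect and reference inhibitor for full effect; nearly all actives have a fitted effect of over 55% in size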
Target sequence (P08659 whole entry, looked up): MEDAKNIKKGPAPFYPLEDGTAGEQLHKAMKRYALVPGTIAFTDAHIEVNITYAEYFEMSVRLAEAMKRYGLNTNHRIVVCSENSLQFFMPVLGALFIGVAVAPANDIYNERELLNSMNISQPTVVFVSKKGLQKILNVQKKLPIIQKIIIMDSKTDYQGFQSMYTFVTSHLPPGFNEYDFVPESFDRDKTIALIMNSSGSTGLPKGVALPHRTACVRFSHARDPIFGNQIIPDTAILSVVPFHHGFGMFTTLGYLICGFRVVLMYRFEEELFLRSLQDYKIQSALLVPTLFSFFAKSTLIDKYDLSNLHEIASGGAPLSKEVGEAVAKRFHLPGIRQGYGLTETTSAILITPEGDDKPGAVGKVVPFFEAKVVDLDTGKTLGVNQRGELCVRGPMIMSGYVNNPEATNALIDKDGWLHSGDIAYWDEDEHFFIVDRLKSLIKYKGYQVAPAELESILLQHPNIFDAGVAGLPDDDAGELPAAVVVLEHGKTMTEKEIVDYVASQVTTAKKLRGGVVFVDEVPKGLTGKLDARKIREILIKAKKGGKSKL
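Purified P. pyralis luciferase, 10 nM final, with Km-level 10 uM D-luciferin and 10 uM ATP in 50 mM Tris acetate pH 7.5, 10 mM Mg acetate, 0.01% Tween-20, 0.05% BSA; 6-point qHTS titration about 60 µM downward; luminescence read.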
Rab9 prom act: Rab9 promoter activation; Huh7 Rab9 promoter-luciferase reporter, luminescence, 24 h; Potency, µM (doses to about 9.22 µM), inactives show at the highest dose activation, negative = inhibition, actives largely listed as activators; 320,000 tested, 2.8% active; note: % of control where 0% means no effect; nearly all actives have a fitted effect of over 60% in size
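Luminescence read-out: Huh7 cells stably expressing Rab9-luciferase, treated 24 h with compound at 37 °C, then lysed with luciferase reagent for 10 min at ambient before reading.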
NPC1 prom act: activators of NPC1 promoter | Huh7 NPC1 promoter luciferase reporter, 24 h | Potency, µM (top dose mostly 9.22 µM), for inactives: at the top dose activation, actives largely listed as activators | 320,000 tested, 2.4% active; note: % of control where 0% means no effect; nearly all actives have a fitted effect of over 60% in size
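Huh7 cells stably carrying NPC1 promoter–luciferase, plated in Opti-MEM with 10% FBS for 2 h, were exposed to compound in DMSO for 24 h at 37 °C; luciferase reagent was added for 10 min and luminescence read.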
ELG1 repair inh: inhibitors of ELG1-dependent DNA repair in HEK293T cells; HEK293T ELG1-luciferase reporter, luminescence, 16 h; DNA damage induced by 5-fluorouridine; Potency, µM (top dose mostly 46.1 µM), for inactives: at the top dose activity change, negative = inhibition, most hits filed as inhibitors; 330,000 tested, 2.3% active; note: % is set by controls: 0 for no effect and ±100 for the full control effect; nearly all actives have a fitted effect of over 55% in size
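Quantitative HTS, concentration-response format. 2,000 cells/well co-treated with 5-fluorouridine and compound, 16 hr in 5% CO2 at 37 °C; ONE-Glo luminescence read after 30 min.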
ELG1 genotox: induces genotoxicity in HEK293T cells with luciferase-tagged ELG1. HEK293T ELG1-luciferase reporter, luminescence, 16 h. Potency, µM (top dose mostly 46 µM), inactives show top-dose activity change, positive = activation, most hits filed as activators. 330,000 tested, 1.3% active. AID 504466; note: % of control where 0% means no effect; nearly all actives have a fitted effect of over 60% in size
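Cells (2,000/well) expressing the ELG1-luciferase fusion are dosed by pin tool and kept 16 hr at 37 °C, 5% CO2. Signal comes from ONE-Glo luciferase reagent after 30 min at room temperature.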
* = called active by the depositor; ? = inconclusive; / = no result shown; [ ] = remark or other dose. In the library only some 9.3% were active in any assay of this set; here they are far more common. Calls come from the whole dose curve; as a rule, active = well fitted curve in the direction sought with a large enough effect; inconclusive = small, poorly fitted or top-dose-only effect, or another doubt; inactive = no such curve, though single readings can be large; an effect the other way counts as inactive or inconclusive. Potency is the fitted concentration of half-maximal effect.

SMILES	SMN2 splice enh	FLuc modulator	Rab9 prom act	NPC1 prom act	ELG1 repair inh	ELG1 genotox
C/C(N)=C(/C#N)C(=O)CSc1nnc(-c2ccc(OC(F)F)cc2)o1	11µM*	2.7µM*	1.3µM*	1.4µM*	?	5.8µM*
Cc1nc(SCC(=O)Nc2ccc3c(c2)OCCO3)nc(C)c1C	?	-3%	3%	1%	0%	13%
CC(=O)N1c2ccc(S(=O)(=O)NCCC(=O)NC3CCCC(C)C3C)cc2CC1C (stereo unspecified)	/	-1%	-1%	-1%	9.2µM*	-3%
CCOC(=O)Cn1cnc2c(cnn2-c2ccc(C)c(C)c2)c1=O	25%	21µM*	/	/	/	/
Cc1ccc(-c2csc(NC(=O)/C=C/c3ccco3)c2C(=O)O)cc1	11µM*	6µM*	1.8µM*	3.2µM*	?	?
COc1cccc(NC(=S)Nc2cc(C)cc(C)n2)c1	/	2.1µM*	5%	4%	?	14%
C[C@@H]1CC=C[C@H]2[C@H]1C(=O)N(Cc1ccccc1)[C@H]2c1ccc(-c2ccc(F)cc2)cc1F	/	3%	-7%	-9%	0%	-5%
O=C1CC(NNc2nc3ccccc3s2)C(=O)N1c1ccccc1 (stereo unspecified)	-11%	-5%	10%	-4%	21%	2%
Cc1ccc(C(=O)NCCS(=O)(=O)N2CCN(c3ccccc3F)CC2)cc1[N+](=O)[O-]	/	1%	-3%	0%	21µM*	-9%
c1ccc(-c2nc(-c3ccco3)cs2)nc1	1%	15µM*	3.5µM*	26%	?	?
O=C(N/N=C/c1ccc2c(c1)OCO2)C(=O)Nc1ccccc1Cl	/	-1%	0%	5%	13%	?
COCC(C)n1c(C)cc(C(=O)CSc2nnnn2-c2ccc(O)cc2)c1C (stereo unspecified)	0%	21µM*	10%	6%	5%	3%
COc1ccc(-c2nc(NC(C)=O)sc2-c2ccc(OC)cc2)cc1	-1%	0%	0%	2%	?	8%
NC(=O)c1ccc(NC(=O)CSc2nnc(-c3ccc4c(c3)OCO4)o2)cc1	/	-2%	20%	11%	21%	6%
FC(F)(F)c1ccc(NCc2ccccn2)nc1	/	17µM*	?	?	?	?
CN(C)c1ccc(/C=C2\C(=N)N3N=C(CC(=O)N4CCCCC4)SC3=NC2=O)cc1	/	13µM*	3%	3%	?	6%
CCOC(=O)C1C(=O)C=C(c2ccc(NS(C)(=O)=O)cc2)CC1c1ccco1 (stereo unspecified)	-11%	-2%	3%	-2%	4%	-3%
COc1cc(SC)ccc1C(=O)Nc1cccc(C2OCCCO2)c1	/	17µM*	1.4µM*	3.5µM*	?	3%
Cc1ccnn1CCSCC(=O)O	0%	1%	6%	1%	14%	-5%
CN(C)S(=O)(=O)N1CCc2ccccc21	1%	2%	4%	14%	10%	-2%
N#CC1=C(SCC(=O)NC23CC4CC(CC(C4)C2)C3)NC(=O)C(C#N)C12CCCCC2 (stereo unspecified)	-68%	-1%	-2%	-4%	13µM*	-12%
CCn1cc(C(=O)O)c(=O)c2cnc(N3CCN(C(=S)Nc4ccccc4C(F)(F)F)CC3)nc21	/	-1%	-8%	-5%	15µM*	-12%
CSCC(=O)N1CCc2ccc(NC(=O)c3ccccc3Cl)cc2C1	/	17µM*	?	?	28%	?
Cc1cc(=O)oc2ccc(OCC(=O)NCc3ccco3)cc12	6%	1%	1%	0%	?	-1%
Cc1ccc(Cl)cc1NC(=O)COC(=O)CCN1C(=O)C2CC=CCC2C1=O (stereo unspecified)	/	/	/	/	-1%	-2%
SMILES	SMN2 splice enh	FLuc modulator	Rab9 prom act	NPC1 prom act	ELG1 repair inh	ELG1 genotox
CN1C(=O)C(C)(C)c2cc(S(=O)(=O)N3CCCC(C(=O)Nc4ccc(Cl)cc4)C3)ccc21 (stereo unspecified)	/	-2%	-4%	-2%	?	-6%
Clc1ccc(N2CCN(c3cnc4ccccc4n3)CC2)cc1	-9%	17µM*	?	?	?	?
COc1ccc(NC(=O)C(C)NS(=O)(=O)c2ccccc2)cc1Cl (stereo unspecified)	-9%	-3%	0%	-4%	6%	0%
Cc1n[nH]c(C)c1S(=O)(=O)N(CC(=O)N1CCc2ccccc21)c1ccc(C(C)C)cc1	-2%	2%	2%	0%	-26%	1%
O=C(NNc1c2ccccc2nc2ccccc12)c1ccc(O)cc1	-45%	17µM*	8%	1%	?	5%
O=C(Nc1nccs1)c1ccc(NC(=O)C2CC=CCC2C(=O)O)cc1 (stereo unspecified)	-10%	17µM*	17%	6%	?	1%
O=C(O)c1ccc(N=Nc2c(O)[nH]c3ccc(Br)cc23)cc1	/	11µM*	?	1.3µM*	?	18µM*
CCOc1ccc(N(C(C)C(=O)N2CCCCCC2)S(C)(=O)=O)cc1 (stereo unspecified)	/	2%	2%	-9%	-19%	-6%
CN(Cc1ccccc1)S(=O)(=O)c1ccc2[nH]c(=O)ccc2c1	/	0%	1%	-1%	?	?
Cc1cccc(C(=O)Nc2ccc(N3CCN(S(C)(=O)=O)CC3)cc2)c1	?	?	4µM*	4.5µM*	?	14%
O=C(CS(=O)(=O)c1ccc2ccccc2c1)Nc1ccccc1Cl	6%	-1%	1%	0%	-1%	-1%
O=C(O)c1sccc1OCc1ccccc1	-14%	5%	0%	-8%	-13%	-3%
Nc1nc(NC(=O)c2ccc(Cl)cc2)nn1-c1ccccc1	17%	19µM*	10%	8%	18%	-3%
O=C(Cc1ccc(Cl)cc1)Nc1ccc(-c2cc3ccccc3oc2=O)c(Cl)c1	-20%	-19%	-19%	-26%	?	-2%
O=C(O)/C=C\C(=O)NNC(=O)c1cc(-c2ccccc2)n[nH]1	/	11µM*	3%	-1%	4%	-1%
CCOC(=O)Cn1c(=O)n(-c2ccccc2OC)c2nc(-c3ccccc3)nc(C(N)=O)c21	/	-1%	/	/	/	/
COCCCn1c(SCc2cccc(C(F)(F)F)c2)nc2cc(OC)c(OC)cc2c1=N	-67%	7%	-1%	-7%	?	-7%
O=C(c1cc(-c2ccncc2)nc2ccccc12)N1CCN(S(=O)(=O)/C=C/c2ccccc2)CC1	/	2%	-1%	0%	?	-3%
COC(=O)Cc1c(O)ccn(CCc2c[nH]c3ccccc23)c1=O	6%	-3%	-11%	-2%	?	2%
CCOC(=O)N1CCC(NC(=O)c2ccc3c(c2)sc2nc(-c4ccccc4)cn23)CC1	-24%	?	6%	?	3%	14%
COC(=O)c1ccc(Nc2ncnc3c2cnn3-c2cccc(C)c2)cc1	/	-6%	3%	0%	-3%	2%
COc1ccc(NC(=O)CSc2nnc(NC(=O)Nc3ccc(OC)cc3)s2)cc1	/	0.38µM*	/	/	/	/
Clc1ccc(-c2csc3ncnc(NCCN4CCOCC4)c23)cc1	-16%	0%	3%	-6%	18µM*	-22%
